Test results reported in PubChem BioAssay (NCI).
“And” between values parts separate entries of the source, which are not always exact repeats. Identical values can stand only once. The panel holds about 83,000 compounds, 20% with a hit somewhere; the sample as a whole holds those more often.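 Cells were grown in 96-well plates and exposed to the test compound at a single concentration for 48 hours; results are reported as percent growth, with values below 10 considered active.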 Values without a mark were called inactive. The source made the active and inactive calls.

Test system: MDA-MB-468 breast
Experiment: NCI-60 one-dose screen, 48 h (100 = growth as untreated, 0 = no growth, -100 = all killed)
Conditions: 10 µM unless noted

| Compound | growth |
| --- | --- |
| CCCCc1nc(/C=N/Nc2nc(Nc3ccccc3)nc(Nc3ccc(S(N)(=O)=O)cc3)n2)c(Cl)[nH]1 | -12.5% (active) |
| Cc1csc(NC(c2ccccc2)c2c(C)nc3ccccn23)n1 (stereo not drawn) | 100% |
| O=S(=O)(O)c1ccc(N=Nc2ccc(N=Nc3cccc4ccccc34)c(S(=O)(=O)O)c2)cc1 | 89.8% |
| O=C1OCC2=C1C(c1ccncc1)c1cc3c(cc1N2CCO)OCO3 (stereo not drawn) | 96.3% |
| C=C(C[C@@](O)(C(=O)Oc1ccccc1)C(=O)C1CCCCC1)c1ccccc1 | 85.3% |
| Cc1cc(N(CCCNc2ccnc3cc(Cl)ccc23)Cc2ccc3c(c2)OCO3)nc(N2CCOCC2)n1 | -14.4% (active) |
| O=S(=O)(c1cccc(NC2=Nc3cccc4cccc2c34)c1)N1CCCC1 | 36.4% |
| NCCCNc1nc2ccccc2c2c(=O)c3cc(F)cc(Cl)c3sc12 | 73.4% |
| COc1cc2c3c(n(CCCCNCCCn4c5c(c6cc(OC)c(OC)cc6c4=O)C(=O)c4cc6c(cc4-5)OCO6)c(=O)c2cc1OC)-c1cc2c(cc1C3=O)OCO2 | 97.7% |
| COc1ccc(C2CC(c3ccc(Nc4nc(NCCO)nc(Nc5ccc(Cl)cc5)n4)cc3)=Nc3c(N)nc(N)nc3N2)cc1 (stereo not drawn) | -23% (active) |
| N#Cc1nc(-c2ccccc2)oc1S(=O)(=O)N1CCN(CCc2ccccn2)CC1 | 25.7% |
| CN1CCN(Cc2ccc(NC(=O)c3cncc(C#Cc4cncn5ccnc45)c3)cc2C(F)(F)F)CC1 | 125% |
| COc1cc(C2CC(=O)c3ccccc3N2)cc(OC)c1OC (stereo not drawn) | 90.5% |
| Cc1nc2c(=O)[nH]c(=S)[nH]c2[nH]c1=O | 107% and 111% |
| CN1CCN(c2ccc3nc(-c4[nH]ncc4Nc4ncnc5[nH]ccc45)[nH]c3c2)CC1 | -55.6% (active) |
| CC(C)C1(C(C)C)NC(=O)NC1=O | 101% |
| N#Cc1c(N)nc(Nc2nc3ccccc3[nH]2)nc1-c1ccc(Cl)cc1 | 111% |
| Clc1cc2c(c(CSc3nc4ccccc4n4cccc34)c1)OCOC2 | -1.64% (active) |
| CCC(C)(C)C(=O)O[C@H]1C[C@@H](C)C=C2C=C[C@H](C)[C@H](CC[C@@H]3CC(SCCN)CC(=O)O3)[C@H]21 (stereo partly drawn) | 90.3% |
| CC(C)=CCc1cc(O)cc2c1OC(C=C(C)C)C1=C2C(=O)C2=C(NCCS2(=O)=O)C1=O (stereo not drawn) | -27% (active) |
| O=C(O)c1ccc(-c2nn(-c3ccc(C(=O)O)cc3)cc2/C=N/Nc2c(F)c(F)cc(F)c2F)cc1 | 117% |
| O=C(CI)NC(=O)NC(=O)NCc1ccccc1 | 65.5% |
| OCC(O)COc1ccc(Cl)cc1Cl (stereo not drawn) | 111% |
| Fc1cnccc1C1CC(c2ccc(N3CCNCC3)cc2)=NN1 (stereo not drawn) | 114% |
| CCCN(CCC)CCCNC(=O)c1cc2c(-c3ccc(OC)c(OC)c3)nn(C)c2s1 | 39% |
| Cc1ccc2nc(NC(=O)CSC(=S)N3CCN(c4ccccc4)CC3)sc2c1 | 101% |
| CCN(CCCCCCN1CC(=O)N(CCCCCCN(CC)Cc2ccccc2OC)CC1=O)Cc1ccccc1OC | 84% |
| Cc1ccc(S(=O)(=O)NCCNc2nc(Nc3ccc(N4CCN(C)CC4)cc3)nc3ccsc23)cc1 | 94.1% |
